Data taken from PubChem BioAssay AID588674 (Broad Institute, 2011).
Screen size: about 360,000 compounds; about 1,800 (0.5%) were called active. This is one part of a sample in which actives are shown more often than they occur.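 How the source made its calls: active means mean inhibition of at least 75% with every replicate also reaching 75%; inconclusive means mean inhibition at least 75% but some replicate below; inactive means mean inhibition below 75%.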

Experiment: Shn3 3'UTR reporter decrease in osteoblasts – cell-based, Clone20 osteoblasts, firefly luciferase, set 2, Schnurri-3 inhibitor project, primary screen (AID 588674);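 further: 0% = median of neutral control wells and 100% = pilot-screen positive control compound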
Settings: Clone20 osteoblast Shn3 3'UTR firefly luciferase, 24 h; at 12.5 µM; stronger effect = higher value

| SMILES | inhibition |
| --- | --- |
| COc1cc(SC)ccc1C(=O)Nc1nc(C)cs1 | 86.2% (active) |
| Cc1cc(-n2nc(C)cc2C)n2ncc(-c3ccccc3)c2n1 | -43% (inactive) |
| COC(=O)C1CCN(C(=O)NC2CC(=O)N(c3ccc4c(c3)OCCO4)C2)CC1 (stereo unspecified) | -6.55% (inactive) |
| CC(=O)Nc1c2c(nn1-c1cccc(C)c1)CSC2 | -0.825% (inactive) |
| Cc1ccc(C)c(S(=O)(=O)N2CCN(CC(=O)Nc3ccc([N+](=O)[O-])cc3)CC2)c1 | 5.73% (inactive) |
| Cn1c(=O)c2c(nc(NCCNC(=O)c3ccco3)n2Cc2ccccc2F)n(C)c1=O | 12.8% (inactive) |
| O=C1/C(=C\c2ccc([N+](=O)[O-])cc2)CS(=O)(=O)C/C1=C/c1ccc([N+](=O)[O-])cc1 | 96.5% (active) |
| CC(C)N(C(=O)[C@H]1C[C@H](CC(=O)NC(C)(C)C)C(=O)N2CCc3c([nH]c4ccc(Cl)cc34)[C@]12C)C(C)C | 26.9% (inactive) |
| O=C(c1ccccc1)N1CCN(c2ccc([N+](=O)[O-])c(NCc3ccco3)c2)CC1 | 27.6% (inactive) |
| CCN(CC)c1ccc(/C=N/Nc2nc(C)cc(C)n2)c(O)c1 | 89.4% (active) |
| C/C=C(/C)C(=O)O[C@@H]1c2cc3c(c4c2[C@@]2(CO4)C(=O)C(OC)=C(OC)C=C2C[C@@H](C)[C@H]1C)OCO3 | -16.2% (inactive) |
| Cc1occc(=O)c1OCc1ccc(F)cc1 | -22.9% (inactive) |
| COC(=O)c1sc(C(F)(F)F)c(-c2ccccc2)c1S(=O)(=O)N(C)C | 10.9% (inactive) |
| Cc1cccc(-n2ncc3c(=O)[nH]c(SCC(=O)Nc4cc(C)on4)nc32)c1 | -22.6% (inactive) |
| COc1cncc(-c2cnc3sc(NCCc4ccccn4)nn23)c1 | 21.9% (inactive) |
| O=C(CSc1nnnn1-c1ccc2c(c1)CCC2)Nc1ccc2c(c1)OCCO2 | 0.48% (inactive) |
| COc1ccc(C(=O)OCc2cc(=O)n3ccsc3n2)cc1F | -7.31% (inactive) |
| COc1ccc(C(=O)NC2CCCc3c2cnn3-c2cccc(C)c2C)c(OC)n1 (stereo unspecified) | 84.1% (inactive) |
| CC(C)Cn1cnc2c(SCc3ccc(Cl)cc3)nc(N)nc21 | 11.7% (inactive) |

| SMILES | inhibition |
| --- | --- |
| COc1cc(NC(=S)N2CCCC(C)C2)cc(OC)c1OC (stereo unspecified) | -25.8% (inactive) |
| Cc1ccc(S(=O)(=O)/N=C(/NC(=S)Nc2c(C)n(C)n(-c3ccccc3)c2=O)c2ccccc2)cc1 | -6.62% (inactive) |
| O=C(CCS(=O)(=O)c1ccc2c(c1)NC(=O)CS2)NCc1ccccc1Cl | -18.1% (inactive) |
| C[C@H]1CN([C@@H](C)CO)C(=O)CCCn2cc(nn2)CO[C@@H]1CN(C)S(=O)(=O)c1cccs1 | -17.2% (inactive) |
| CC(=O)N1c2ccc(S(=O)(=O)N3CCC(C(=O)N4CCN(c5ccccc5)CC4)CC3)cc2CC1C (stereo unspecified) | 74.2% (inactive) |
| C[C@H]([C@@H](O)[C@@H](O)[C@@H](C)C(C)(C)C)[C@H]1CC[C@H]2C3CC[C@H]4C[C@H](OS(=O)(=O)O)[C@@H](OS(=O)(=O)O)C[C@]4(C)[C@H]3CC[C@]12C (stereo partly specified) | -9.66% (inactive) |
| O=C(COC(=O)C1CC2CCCC(C1)C2=O)NC(=O)c1ccccc1 (stereo unspecified) | 14.5% (inactive) |
| CC[C@H]1CN2CCc3cc(OC)c(OC)cc3[C@@H]2C[C@@H]1C[C@H]1NCCc2cc(OC)c(OC)cc21 | 94.7% (active) |
| O=C(Nc1ccccc1Cl)/C(Cl)=C(\Cl)S(=O)c1ccccc1 (stereo unspecified) | 97.6% (active) |
| Cc1ccc(C(=O)CN2C(=O)NC3(CCOc4ccccc43)C2=O)s1 (stereo unspecified) | -11.6% (inactive) |
| c1ccc(CNc2ncnc3[nH]ncc23)cc1 | 14.2% (inactive) |
| Cc1ccccc1NC(=O)Cn1cc(C(=O)C2CC2)c2ccccc21 | 8.79% (inactive) |
| Cc1ccc(NC(=O)CN2CCCCC2)c2c1CC(C)(C)O2 | -24.2% (inactive) |
| Cc1ccc(S(=O)(=O)Nc2ccc3ncccc3c2)cc1 | 86.6% (active) |
| CCOc1cc(/C=N/Nc2cc(C)nc3ccc(C)cc23)ccc1O | -7.54% (inactive) |
| Cc1c(Br)c([N+](=O)[O-])nn1CC(=O)Nc1sc2c(c1C(=O)OC(C)C)CCC(C)C2 (stereo unspecified) | -5.32% (inactive) |
| CCOc1ccc(NC(=S)N2CCCCCC2)cc1 | -24.3% (inactive) |
| COc1ccc(-c2cc(C(F)(F)F)n3nc(C(=O)N4CCOCC4)c(Cl)c3n2)cc1 | 6.42% (inactive) |
| COc1ccccc1OCCNc1cc(N2CCOCC2)ccc1[N+](=O)[O-] | 40.1% (inactive) |

| SMILES | inhibition |
| --- | --- |
| C/C(=N\NC(=O)c1ccccc1F)c1ccccn1 | 94.8% (active) |
| CC(=O)CSc1nnc(CSc2ncccn2)n1C1CCCCC1 | -0.19% (inactive) |
| C[C@H](NC(=O)CC[C@H]1O[C@@H](n2ccc(=O)[nH]c2=O)[C@H](O)[C@@H]1O)c1cccc2ccccc12 | -13% (inactive) |
| COc1ccccc1C(=O)NC(=S)Nc1ccc(N2CCOCC2)cc1 | -4.89% (inactive) |
| O=C(OC12CC3CC(CC(C3)C1)C2)c1ccc(NCc2cc(O)ccc2O)cc1 | 98.1% (active) |
| O=C(OCCN1C(=O)c2ccccc2C1=O)[C@@H]1CC(O)CN1S(=O)(=O)c1ccccc1[N+](=O)[O-] (stereo partly specified) | -5.63% (inactive) |
| O=C1CSC(c2ccc(Cl)cc2)N1 (stereo unspecified) | -10.9% (inactive) |
| O=C(Nc1cc2c3c(c1)C1CCCC1CN3CC1CCCC21)c1ccc([N+](=O)[O-])cc1 (stereo unspecified) | 88.9% (active) |
| Cc1ccccc1NC(=O)Cc1nc(COC(=O)C(C)(C)Oc2ccc(Cl)cc2)cs1 | -2.77% (inactive) |
| Oc1c(CN2CCN(c3ccc(F)cc3)CC2)cc(Cl)c2cccnc12 | 83.5% (active) |
| COc1ccc(-n2c(C)nn(CC3CC3)c2=O)cc1 | 0.917% (inactive) |
| COc1ccccc1N1CCN(/N=C\C(Br)=C\c2ccccc2)CC1 | 39.8% (inactive) |
| COc1ccc(CN2CCCC(CNC(=O)c3ccc(F)cc3)C2)cc1OC (stereo unspecified) | 3.62% (inactive) |
| Fc1cccc(Cc2c(-c3ccc(Cl)cc3)nc3ccc(Cl)cn23)c1 | -13.4% (inactive) |
| NC1=CC(=O)C(=O)c2cccnc21 | 96.6% (active) |
| CCn1c(NCCc2ccc(OC)c(OC)c2)nc2c1c(=O)n(C)c(=O)n2C | 63.1% (inactive) |
| CS/C(=C\C(=O)c1ccco1)Nc1ccccc1Cl | -15.1% (inactive) |
| Cc1cc(C)nc(SC(C)C(=O)N/N=C/c2cccs2)n1 (stereo unspecified) | 4.78% (inactive) |
